# This excerpt belongs to a sample that is enriched for hits.
# RmlCD inh 1536: M. tuberculosis RmlC/RmlD coupled enzyme inhibitors, primary screen, biochemical, compound mixtures, 384-well, from 1536-well plates. dTDP-4-dehydrorhamnose reductase (Mycobacterium tuberculosis (strain ATCC 25618 / H37Rv)) …. RmlC+RmlD coupled enzyme assay, percent inhibition; primary screen in compound mixtures. inhibition, % at 3.6 µM. 0.03% of 160,000 active. AID 1533, 2009; in the data active = inhibition mostly above about 34%, no sharp cut-off
# Target sequence (P9WH09 whole entry, looked up): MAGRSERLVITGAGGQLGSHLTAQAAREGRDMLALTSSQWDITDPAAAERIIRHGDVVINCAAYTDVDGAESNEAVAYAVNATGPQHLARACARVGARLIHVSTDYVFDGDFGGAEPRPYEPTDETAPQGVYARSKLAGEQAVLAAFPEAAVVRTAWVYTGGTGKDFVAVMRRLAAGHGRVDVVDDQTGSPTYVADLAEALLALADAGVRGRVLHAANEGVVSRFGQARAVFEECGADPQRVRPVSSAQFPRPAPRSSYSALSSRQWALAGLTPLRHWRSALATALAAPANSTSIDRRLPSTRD
# Target sequence (P9WH11 whole entry, looked up): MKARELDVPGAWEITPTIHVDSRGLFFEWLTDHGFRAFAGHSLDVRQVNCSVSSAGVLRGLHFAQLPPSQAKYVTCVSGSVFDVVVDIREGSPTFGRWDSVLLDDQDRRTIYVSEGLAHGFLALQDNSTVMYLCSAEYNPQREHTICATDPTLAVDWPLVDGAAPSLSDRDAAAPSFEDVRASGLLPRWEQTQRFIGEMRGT
# YopH inh: YopH tyrosine phosphatase inhibitors, primary screen, biochemical, fluorescence Ex485/Em525; inhibition, % (test concentration not listed); 0.16% of 140,000 active; AID 898, 2007; in the data active = inhibition above about 50%
# * marks the source's active call; other numbers are inactive results; . = no result shown.
SMILES,RmlCD inh 1536,YopH inh
COC(=O)/C(=C/Nc1cccc2ccccc12)[N+](=O)[O-],99.6*,-16.7
CCN1C(=C2C(=O)c3ccccc3C2=O)C=Cc2ccccc21,-37.9,-3.2
COc1ccccc1CNC(=O)CSc1ccc(-c2cccc([N+](=O)[O-])c2)nn1,12.6,.
COc1cc2c(C#N)c(N3CCCC3)nc(N)c2c(N)n1,4.1,.
Cc1ccccc1-c1nc(CN2CCC(C(=O)NCCCN3CC(C)CC(C)C3)CC2)c(C)o1 (stereo unspecified),-9.6,-15.0
Cn1c(SCC(=O)Nc2cccc(S(=O)(=O)NC3=NCCCCC3)c2)nnc1-c1ccccc1,-1.1,.
N#Cc1c(N2CCCC2)nc(N)c2c(N)nc(N3CCCC3)cc12,.,101.3*
CC(C)OC(=O)C1C(=O)CC(C)(O)C(C(=O)OC(C)C)C1c1ccccc1 (stereo unspecified),4.0,.
CCCCOC(=O)C1=C(C)NC2(O)c3ccccc3C(=O)C12O (stereo unspecified),10.3,66.7*
Cc1cc(NC(=O)CSc2nnc(Cc3ccccc3)o2)no1,-3.0,-26.6
COc1ccc(N(C)S(=O)(=O)c2cccc(C(=O)Nc3ccc(-n4cnnn4)cc3)c2)cc1,.,-36.6
CCOC(=O)N1CCC(Nc2c(NCCCOC)c(=O)c2=O)CC1,-4.6,-26.4
Fc1ccc(Nc2ccc3ccccc3n2)c(F)c1,12.5,.
Cc1onc(-c2ccccc2)c1C(=O)NCc1ccccn1,-2.2,53.3*
CC(C)Cn1c(SCc2nnc(-c3cccs3)o2)nc(O)cc1=O,.,-38.3
O=C(CN(C(=O)CSc1nc2ccccc2o1)c1ccccc1)NC1CCCCC1,1.0,-15.3
Cc1nc2sc(C(c3ccc(F)cc3)N3CCOCC3)c(O)n2n1 (stereo unspecified),.,-21.1
Cc1ccc(CSCCNC(=O)CN2C(=O)c3ccccc3S2(=O)=O)cc1,.,56.1*
CN1c2ccccc2N(C)C1(C)c1ccccc1,8.9,85.2*
CC1CCCC(C)N1C(=O)COC(=O)c1ccc(O)cc1 (stereo unspecified),-2.8,-3.8
Oc1ccc(C=Nc2cccc3ncccc23)c(O)c1,5.6,-42.7
O=C(NCc1ccco1)/C(=C\c1cccnc1)NC(=O)c1ccccc1F,3.7,2.9
CCOC(=O)c1oc2ccc(Br)cc2c1CSc1nnc(C)s1,-1.6,88.4*
CC(Sc1ccc2ccccc2c1)C(=O)NC(N)=O (stereo unspecified),-4.0,.
COC1=C(c2ccccc2)C(=O)c2ccccc2C1=O,.,49.3
SMILES,RmlCD inh 1536,YopH inh
N#Cc1c(N)n(CCNC(=O)c2ccccc2)c2nc3ccccc3nc12,.,-26.6
Cc1cccc(N=C(N2CCOCC2)P(=O)(N2CCOCC2)N2CCOCC2)c1,.,-23.3
COCCCNc1nc2nonc2nc1N(C)CC1CCCN1C (stereo unspecified),-4.9,.
CC(=O)[C@@H]1[C@@H](C(=O)c2ccc(C)cc2)[C@]2(C(=O)Nc3ccccc32)[C@H]2C=Cc3cc(F)ccc3N12,-5.5,26.7
O=C1C(=O)c2ccc(-c3ccccc3)cc2-c2ccccc21,.,76.7*
N#Cc1c(N)n(CCNC(=O)c2cccs2)c2nc3ccccc3nc12,.,53.7*
C=CCn1c(SCC(=O)N2CCOCC2)nc(O)c(Cc2ccccc2)c1=O,0.8,-0.7
O=C(NC1(O)C(=O)c2ccccc2C1=O)c1c(Cl)cccc1Cl,-3.0,.
CSc1nsc(/C=C/Nc2ccc(F)cc2)c1C#N,5.2,.
CCOC(=O)c1oc2ccccc2c1CSc1nnnn1-c1ccc(OC)cc1,-4.0,4.1
CCN1c2ccccc2N(C)C1(C)c1ccccc1 (stereo unspecified),0.1,92.2*
CSc1nsc(/C=C/Nc2ccc(Cl)cc2)c1C#N,.,55.5*
Nc1nnc2c(n1)CCCC2,5.9,51.8*
COC(=O)CSc1nnc(CNC(=O)c2cccc(C)c2)n1-c1ccccc1OC,.,75.9*
N=C(N=C(N)N)N1CCc2ccccc21,17.3,.
COc1ccc(S(C)(=O)=O)cc1S(C)(=O)=O,10.1,-32.2
Cc1ccc(C(c2sc3nc(C)nn3c2O)N2CCOCC2)cc1 (stereo unspecified),-7.6,64.3*
CCN1C(=O)N(c2cccc3ccccc23)C(C)=CC1(C)C,.,9.1
CCn1c(C)nc2cc(C(=O)N/N=C/c3ccc(OC)cc3)ccc21,3.8,.
Cc1ccc(S(=O)(=O)Nc2ccc(NC(=O)c3c(F)c(F)c(F)c(F)c3F)cc2)cc1,-0.5,.
Nc1ccc2c(c1)C(=O)C(=O)c1ccccc1-2,2.3,100.9*
COc1ccc(CC(=O)Nc2nnc(C(C)C)s2)cc1OC,-11.7,.
C1CCc2nc3c(nc2C1)CCCC3,69.9,.
COc1cc(/C=C(\C#N)c2ccccn2)ccc1OCc1ccc(Cl)cc1,6.0,3.2
CCOc1cc(C(=S)N2CCOCC2)ccc1OC,.,11.8
SMILES,RmlCD inh 1536,YopH inh
CC(CC(=O)NCc1ccccc1)C1CCCO1 (stereo unspecified),.,-0.4
Cc1[nH]c(=O)c(C#N)c2c1CSC(C)(C)C2,-4.6,13.2
CCOC(=O)/C(=C\c1cn(C)c2ccccc12)[N+](=O)[O-],.,1.1
Cc1onc(-c2c(Cl)cccc2Cl)c1C(=O)NCc1ccccn1,-4.7,-19.7
COC(=O)C1C(C(C)C)N(c2ccccc2)OC1(C)O (stereo unspecified),-3.7,59.2*
COc1cc(NC(=O)c2cccs2)c(OC)cc1NC(=O)CCn1nnc2ccccc21,-1.4,-7.5
COC(=O)CSc1nnc(CNC(=O)c2ccccc2OC)n1C,19.7,-37.7
O=C1C=Cc2ccccc2C1=O,.,62.5*
c1ccc(-n2ncc3c(N4CCN(CCOc5cccc6ccccc56)CC4)ncnc32)cc1,7.8,-11.3
Oc1ccc(C=Nc2ccc3ncccc3c2)c(O)c1,-6.4,72.5*
Cn1cnc(NCc2ccccc2)c1[N+](=O)[O-],-7.2,.
CCn1c(C)nc2cc(C(=O)N/N=C(\C)c3ccc(OC)cc3O)ccc21,36.6*,.
O=C(NC1CCCCC1)C(c1ccc2ncccc2c1)N(Cc1ccc(F)cc1)C(=O)c1ccc2c(c1)OCCO2 (stereo unspecified),-7.8,-28.3
Cc1ccc(S(=O)(=O)c2cc(C#N)c(=O)[nH]c2N)cc1,.,-24.8
O=C(NC1(O)C(=O)c2ccccc2C1=O)c1ccccc1,.,102.1*
O=C(c1ccc(F)cc1)[C@@H]1[C@@H](C(=O)c2ccccc2)[C@@]2(C(=O)Nc3ccccc32)[C@H]2c3ccccc3C=CN12,4.4,83.3*
CCOC(=O)C1=C(C)N[C@@]2(O)c3ccccc3C(=O)[C@@]12O,6.8,34.7
CCOc1ccc(C(=S)N2CCOCC2)cc1OC,.,50.5*
Cc1n[nH]c(C)c1S(=O)(=O)N(CC(=O)Nc1ccc2c(c1)OCCO2)c1ccc(C(C)C)cc1,7.8,17.6
COc1ccc(CCNC(=O)CN2C(=O)c3ccccc3S2(=O)=O)cc1OC,2.1,-1.6
Cc1cc(NC(=O)C23CCC(C)(c4nc5cc(Cl)c(Cl)cc5nc42)C3(C)C)no1 (stereo unspecified),.,-5.8
Nc1ccc2c(c1)Cc1ccccc1-2,4.8,-23.0
CN1C(=O)N(C)C2(c3ccccc3)NC(=O)NC12c1ccccc1 (stereo unspecified),-4.2,-25.8
